# Reference: article PMC7819943, “Rice protein-binding microarrays: a tool to detect cis-acting elements near promoter regions in rice”
# Over roughly 68,000 sequences, “fluorescence intensity (a.u.)” has its median near 9,100; the highest 2% begin near 16,000. This excerpt belongs to a sample that is enriched for the highest values.
# Biological target: OsWRKY34 (Oryza sativa, UniProt Q0JBA9 1-250)
# Experiment: protein-binding microarray (RPBM); PBS, 2% BSA, 51.3 ng/ul salmon testes DNA, 50 uM zinc acetate, 200 nM TF, 25 C, 1 h; high values mean tight binding
# Conditions: protein: recombinant; tags: N-terminal polyhistidine and DsRed monomer fusion (pET32a); label: CyDye5-dUTP incorporated in the synthesized complementary strand; 3' TTTTT single-stranded linker to array surface; dsDNA, one strand shown
# How it was run: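 Using Ni–NTA, transcription factors fused N-terminally to polyhistidine and DsRed were purified after expression in E. coli BL21-CodonPlus. These were incubated at 200 nM with a blocked, double-stranded custom Agilent array for 1 h at 25 °C in a buffer containing 50 µM zinc acetate, and the array was washed. The binding signal is per-feature fluorescence intensity (arbitrary units) on an Axon 4000B scanner.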
# Chain of OsWRKY34 (Q0JBA9 entry or part of it): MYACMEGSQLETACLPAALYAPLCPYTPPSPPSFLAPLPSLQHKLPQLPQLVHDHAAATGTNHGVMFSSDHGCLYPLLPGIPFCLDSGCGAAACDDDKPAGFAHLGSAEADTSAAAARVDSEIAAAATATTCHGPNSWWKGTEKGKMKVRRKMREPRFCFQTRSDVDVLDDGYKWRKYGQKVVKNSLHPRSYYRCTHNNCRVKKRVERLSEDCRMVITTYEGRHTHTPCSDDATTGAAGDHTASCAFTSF
row,Sequence,binding signal
1,TATCTTAGGGCATGTTTGGTTGTACGGATCGTACCTGACTCGGAGTCACCTAGTGCAG,9620 fluorescence intensity (a.u.)
2,GACGGCGACCGAAGGGGACAAGGAGGCGGGGCGGGGCGGCCGGAGTCACCTAGTGCAG,14000 fluorescence intensity (a.u.)
3,GGCTGCTTCAGGGGCGTGGGAGAGGTTTGGGGTTGGTTCACGGAGTCACCTAGTGCAG,16000 fluorescence intensity (a.u.)
4,TGTTTTCTTCTCATTCTTCTTTTTTCCCTTTCTTTTGCTCCGGAGTCACCTAGTGCAG,8390 fluorescence intensity (a.u.)
5,TCCTCGCCGACGGCGTGCCGGCTCACGTTGCACCTCACCGCGGAGTCACCTAGTGCAG,8210 fluorescence intensity (a.u.)
6,GCTCCTCCTCCTCTTCCCGCCTCACCGCCGCACCACCTCTCGGAGTCACCTAGTGCAG,8550 fluorescence intensity (a.u.)
7,TTTTTTTTACCGGCCTAGTTGACCACCAACCAAGCAGTACCGGAGTCACCTAGTGCAG,10100 fluorescence intensity (a.u.)
8,AATGGTTTTATCGTTTTACGTGTGTACACCACTTATATATCGGAGTCACCTAGTGCAG,8060 fluorescence intensity (a.u.)
9,GCTCGCCGCGTGCTCTCGTCATCCATCCGACCCACGCCCGCGGAGTCACCTAGTGCAG,11000 fluorescence intensity (a.u.)
10,GTCTAGTATAAATCAACGCCACACCACTTGCCTAGTCATCCGGAGTCACCTAGTGCAG,8070 fluorescence intensity (a.u.)
11,CCCACCGTTTCCAAATGTTTGACGCCGTTGACTTTTTATCCGGAGTCACCTAGTGCAG,31900 fluorescence intensity (a.u.)
12,GGAGGTGGGGAGGGGAGGAGAGGGGAAGAAGGAAGAAAAACGGAGTCACCTAGTGCAG,13300 fluorescence intensity (a.u.)
13,GGGCTAGTGTTTTTATGGTGTGGTTGGGGATTCAGCTTGCCGGAGTCACCTAGTGCAG,11600 fluorescence intensity (a.u.)
14,AGGACACCTTAGCATTCAGCCATCTTATTTCTCTGTATTACGGAGTCACCTAGTGCAG,9420 fluorescence intensity (a.u.)
15,TTTGTCACGCGAATACTGTATTGTAGGGTGGGGTTCACTGCGGAGTCACCTAGTGCAG,12100 fluorescence intensity (a.u.)
16,CTCCCTTCGTTTCGAAATGTTTGACGCCGTTGACTTTTTACGGAGTCACCTAGTGCAG,22800 fluorescence intensity (a.u.)
17,CCCCATTTTCTTTGTTTCTACTTCTCTTTCCCTTTCTTGTCGGAGTCACCTAGTGCAG,10700 fluorescence intensity (a.u.)
18,TCTTAAGCGTGTTCATGGGTCTTGTTATGCTCAAGTCAAACGGAGTCACCTAGTGCAG,8950 fluorescence intensity (a.u.)
19,ACGGCATCAAATCTCTGTTTGTACATGTGCCCCTGTTCTTCGGAGTCACCTAGTGCAG,9440 fluorescence intensity (a.u.)
20,TTTCAAAATATTTGACACCGTTGACTTTTTAACACATGTTCGGAGTCACCTAGTGCAG,17900 fluorescence intensity (a.u.)
21,GTGTGGCGGACATGTGGGCCCATGATTTTTATTATTTTTCCGGAGTCACCTAGTGCAG,9790 fluorescence intensity (a.u.)
22,CAATTTCCATGGTTTTCTTAGCATTCTCGTCTCTAGTATTCGGAGTCACCTAGTGCAG,9610 fluorescence intensity (a.u.)
23,TTTCTTCGTCCTCTTGGTTTCCCTTTCAATTCATTCATTTCGGAGTCACCTAGTGCAG,8460 fluorescence intensity (a.u.)
